Each structure is given as a SMILES string. The panel holds about 83,000 compounds, 20% with a hit somewhere; the sample as a whole holds those more often.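 Method: cells in 96-well plates; compound added at one concentration; 48 h incubation; percent growth measured; values under 10 scored active.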 Values without a mark were called inactive. Activity calls are given as the source filed them.

Common to all, as to test: NCI-60 one-dose screen, 48 h (100 = growth as untreated, 0 = no growth, -100 = all killed)
Conditions in all cases: 10 µM unless noted

Test [1] concerns T-47D breast.
Test [2] deals with BT-549 breast.
Test [3] relates to MDA-MB-435 melanoma.
Test [4] relates to SW-620 colon.
In test [5] the test system is MCF7 breast.
Test [6] concerns HCT-116 colon.
The subject of test [7] is HCC-2998 colon.
For test [8], the system named is KM12 colon.
Test [9] has as its system MDA-MB-468 breast.

As for `COC(=O)CSC1=C(C)C(=O)C(OC)=C(OC)C1=O`, the growth in [1] was 36.2%; in test [2] it was 79%; in test [3], 89.2%; in test [4] it was 84.5%; in test [5] it was 86.6%; in [6], 29.6%. For the same compound, the results for the growth in [7], in test [8] and in test [9] were 120%, 93.5% and 52%, respectively.

As for `Cc1oc(-c2ccccc2)nc1CN[C@@H]1C[C@@H]2C[C@H]([C@H]1C)C2(C)C`, the growth in test [1] was 0.388% (active); in test [2], 39.3%; in [3] it was 71.3%; in test [4], 22.8%; in test [5] it was -4.81% (active); in test [6], 9.06% (active). For the same compound, the growth in [7] was -75.6% (active); in test [8] it was 64.3%; in [9], -83.7% (active).

As for `NS(=O)(=O)c1cccc(Nc2nc(SCC(=O)c3ccc(F)cc3)nc3ccccc23)c1`, the growth was -7.28% (active) in test [1]; -5.16% (active) in [2]; -18% (active) in [3]; 27.4% in test [4]; 2.1% (active) in test [5]; 5.03% (active) in test [6]. Further, the growth in test [7] is 16%; in test [8], -1.98% (active); in test [9] it was -9.09% (active).

For `COc1cc2cc(C(=O)N3C[C@@H](CCl)c4c3cc(OC(=O)N(CCC(=O)N3CCN(C)CC3)C3CCCCC3)c3ccccc43)[nH]c2c(OC)c1OC`, the growth in [1] is -43.1% (active); in test [2] it was -94.4% (active); in [3], -90.8% (active); in [4] it was -55% (active); in [5] it was -59.6% (active); in [6] it was -88.1% (active). Besides, the growth was -91% (active) in test [7], -39.1% (active) in [8] and -91.8% (active) in [9].

Turning to `CC[C@]12C=CCN3CC[C@@]4(c5ccc(OC)cc5N(C)[C@H]4[C@@](O)(C(=O)OC)[C@@H]1OC(=O)CCC[P+](c1ccc(OC)cc1)(c1ccc(OC)cc1)c1ccc(OC)cc1)[C@@H]32`, the growth is -61.4% (active) in test [1]; -96.6% (active) in test [2]; -76.9% (active) in test [3]; -82.4% (active) in test [4]; -83% (active) in test [5]; -68.8% (active) in test [6]. The growth was -89.7% (active) in test [7], -65.3% (active) in test [8] and -92.1% (active) in test [9].

Take `COc1cc(/C=C/C(=O)c2cnn(-c3cc(=O)[nH]c4ccc(C)cc34)c2C)cc(OC)c1OC`: the growth in test [1] was 1.32% (active); in test [2], -57.2% (active); in [3] it was 1.91% (active); in [4] it was -57.6% (active); in [5], -15.7% (active); in test [6], -77.3% (active). The growth was -99% (active) in [7], -41.8% (active) in test [8] and -77.3% (active) in test [9].

With `Cc1nn(-c2ccccc2)c2nc(C)n(C(=O)N/N=C/c3cccc([N+](=O)[O-])c3)c(=O)c12`, the growth in [1] is 91.4%; in test [2] it was 155%; in [3], 96.5%; in [4] it was 103%; in test [5], 77.1%; in test [6] it was 87.5%. For the same compound, the growth in test [7] is 113%; in [8], 100%; in test [9], 73.1%.

As for `CCN(C(=O)CN1C(=O)/C(=C/c2ccco2)SC1=S)C1CCS(=O)(=O)C1` (stereo unspecified), the growth is 78.1% in test [1]; 97% in test [2]; 92.2% in test [3]; 102% in test [4]; 91.8% in test [5]; 98.2% in [6]. Also, the growth in test [7] is 106%; in test [8] it was 103%; in test [9], 61%.

For `COc1ccc(NC(=O)NN2C(=O)c3ccccc3N(C)C2c2ccc(OC)cc2)cc1` (stereo unspecified), the growth in test [1] is 97.1%; in test [2], 29.9%; in test [3] it was 103%; in [4] it was 100%; in test [5], 94.9%; in [6], 59.4%. Besides, the growth in test [7] was 113%; in test [8] it was 101%; in [9] it was 102%.

In the case of `O=C1N/C(=N\c2nccs2)S/C1=C\c1ccc([N+](=O)[O-])cc1`, the growth is 15.2% in test [1]; 35.5% in test [2]; 22.2% in test [3]; 20.9% in test [4]; 9.68% (active) in [5]; -1.76% (active) in test [6]. Moreover, the figures for the growth in [7], in test [8] and in test [9] were 22.7%, 14.2% and -14.6% (active), respectively.

As for `O=C(Cc1c(-c2cccc([N+](=O)[O-])c2)n(-c2ncnc3c2c(-c2ccccc2)c(-c2ccccc2)n3Cc2ccccc2)[nH]c1=O)c1ccc(Cl)c(Cl)c1`, the growth in test [1] is 0.846% (active); in test [2], 63.7%; in [3], 19.9%; in [4], 56.1%; in [5], 24.7%; in [6], 32.3%. Also, the growth in test [7] was 26.7%; in [8], 24.7%; in test [9] it was -10.4% (active).

Turning to `CCOc1ccccc1[C@H]1C(C(=O)c2ccc(Cl)cc2)C2(N[C@@H]1c1ccccc1)C(=O)Nc1ccc(Br)cc12` (stereo partly specified), the growth in [1] was 13.2%; in [2], -67.7% (active); in [3], -59.3% (active); in test [4], 15.8%; in test [5], -11.9% (active); in [6], -92.6% (active). For the same compound, the growth was -22% (active) in test [7], -9.26% (active) in [8] and -21.5% (active) in test [9].

Take `FC(F)(F)c1cc2c(Cl)ncnc2n1CCC1CCOCC1`: the growth in test [1] is 66.6%; in [2] it was -41.1% (active); in [3], -29.6% (active); in test [4] it was 35%; in test [5], 34.7%; in test [6], -53.5% (active). The growth in [7] was -90.6% (active); in test [8], 64.3%; in test [9] it was -82.9% (active).

In the case of `CN(C)c1nc(NCCNS(=O)(=O)c2ccc(C(=O)/C=C/c3ccc(F)cc3)cc2)nc(N2CCOCC2)n1`, the growth in test [1] is 35.4%; in [2], -24.8% (active); in [3], 3.15% (active); in test [4] it was -48.6% (active); in [5] it was 17.8%; in test [6] it was -96% (active). The growth is -96.5% (active) in test [7], -42.5% (active) in [8] and -36.6% (active) in test [9].

The values are drawn from PubChem BioAssay (NCI).
